From ChEMBL document CHEMBL3988442, “University of Dundee, Small-Polar-MMV Screening Library” (2021)
Out of some 48,000 compounds screened, about 13,000 (27%) showed an effect of 50% or more. The list shows a part of the results.

tested on: Wolbachia pipientis; test: Anti-Wolbachia Cell-Based Screen; type: functional; parameters: scale not given: in the data most compounds retested in dose-response had high values; settings: 5 µM

SMILES	Percent Effect [%]
Cn1ccnc1CN1CCCC1c1noc(C2CC2)n1 (configuration not stated)	3.243
CC(C)c1nc2oc(C(=O)N3CCOCC3)c(N)c2c2c1CCCC2	100.5
CCC(NC(=O)CS(=O)(=O)C1CCCC1)c1cc(F)ccc1F (configuration not stated)	-16.07
Cc1cn2nc(N3CCCC3CC(C)(C)C)sc2n1 (configuration not stated)	1.66
O=C(NC1CCC1)c1n[nH]c2c1CNCC2	-9.631
OC1CCN(C2CCN(Cc3cccc(Cn4cccn4)c3)CC2)CC1	19.22
CCN(C(=O)CN1CCCC1c1ccc(F)cc1)c1ccccc1C (configuration not stated)	-2.599
Cc1cccc(-c2noc([C@@H]3C[C@@H](O)CN3Cc3ccc(CO)o3)n2)c1	5.801
O=C(O)C(F)(F)F.O=C([C@@H]1COC[C@H]2CN(C3CCCC3)C[C@H]21)N1CCCO1	17.11
COc1cc(F)ccc1C(C(=O)O)N(C)CCN1CCCC1 (configuration not stated)	-2.761
COc1cc(OC)cc(N2CCC(NC(=O)c3ccc[nH]3)CC2)c1	-4.011
COc1ccc(-c2nnc(C(C)N3CCOCC3)o2)cc1 (configuration not stated)	0.5331
Cn1cnc(S(=O)(=O)N2CCOCC2)c1Cl	-4.923
N#Cc1ccsc1NC(=O)CN1CCn2c(nnc2C2CC2)C1	118.5
CCCc1nc(C)c(C(=O)NCCn2ccnc2)s1	-2.524
Cc1nn(C)c(Cl)c1C1CCCN1c1ncnc2[nH]ccc12 (configuration not stated)	-15.05
CS(=O)(=O)CCCC(=O)N1CCN(CC2CC2)c2ccccc21	-17.42
COc1ccccc1OCCN1CCCC(c2noc(C3CC3)n2)C1 (configuration not stated)	-3.612
NCC1CCC2(CCN(C(=O)c3ccccn3)CC2)CO1.O=C(O)C(F)(F)F.O=C(O)C(F)(F)F (configuration not stated)	112.6

SMILES	Percent Effect [%]
CC(NC(=O)Cn1ccc(=O)n(C)c1=O)c1ccccc1F (configuration not stated)	122
O=S(=O)(CCNCc1cc(O)c2cc(F)ccc2n1)N1CCCC1	-19.62
Cc1noc([C@]23COC[C@H]2CN(C(=O)CN(C)C)C3)n1.O=C(O)C(F)(F)F	111.8
COc1cc(N2C[C@@H](C)[C@](O)(C3CC3)C2)nc(N)n1	-24.25
CCCN1CCC(Cc2noc(-c3ncccc3C)n2)CC1	80.84
COc1ccc2c(c1)CC(C1CCOCC1)N(C(=O)c1ccn(C)n1)C2 (configuration not stated)	107.8
Cc1noc(C(C)N2CCN(c3ccc(C#N)cn3)CC2)n1 (configuration not stated)	146.7
Cc1ccc(CN2CC[C@H]3OCC[C@@]3(COCC(=O)N(C)C)C2)s1.O=C(O)C(F)(F)F	-46.75
CCN1CCOC(CNCc2ccccn2)C1 (configuration not stated)	1.335
CS(=O)(=O)Cc1ccc(Cl)cc1NCc1cccc(F)c1F	-9.935
O=C(c1cnc(COc2ccccc2)nc1O)N1CCC(F)(F)CC1	10.39
Cc1nc(CCN)cc(N2CCC(O)(c3ccc(Cl)cc3)CC2)n1	-10.13
CN(C)c1ccc(NC(=O)NCc2ccc(Cl)s2)cn1	9.088
COC(=O)C1CCCN1C(=O)c1ccc(Cl)cc1F (configuration not stated)	16.38
Cc1nccc(-c2ccccc2)c1C(=O)N1CCC2(CN(C)C(=O)O2)C1 (configuration not stated)	-8.281
CNC(=O)CN1CCN(C(=O)Nc2ccc(Cl)cc2F)CC1	0.4531
Cc1ccc(NCCNC(=O)c2cc(CC(C)C)n[nH]2)nn1	121
O=c1cc(Cn2ccnc2)nc2n1CCCN(Cc1ccco1)C2	5.269
COCCn1/c(=N/C(=O)C(C)C)sc2cc(Cl)ccc21	4.263

SMILES	Percent Effect [%]
Cc1cc(-c2cnn(C)c2)ccc1OCC(N)=O	1.914
O=C(O)C(F)(F)F.c1ccc(-c2ccc3nc(C4CCN(CC5CC5)CC4)nn3c2)cc1	21.53
CCn1ccnc1CN(C)Cc1nc(Cc2cccc(F)c2)no1	17.71
O=C(c1ccc(OCC2CC2)cc1)N1CCOCC1c1ncon1 (configuration not stated)	-1.778
Cc1noc(C)c1CN(Cc1ccccc1)C(C)CN1CCOCC1 (configuration not stated)	-1.266
COc1cc(OC)cc(C(=O)N(C)Cc2nnc3ccccn23)c1	132.8
CC(N(C)Cc1nc2c(cnn2C)c(=O)[nH]1)C(C)(C)C (configuration not stated)	1.899
Cc1cc(N(C)Cc2ncc[nH]2)nc(-c2cccnc2)n1	-8.057
CCn1ncc(C(=O)N2CCCN(CCCc3ccccc3)CC2)c1C	5.21
CC(C)CNC(=O)c1ccc(NC(=O)NCC2CC2)cc1Cl	-12.02
Cl.N[C@@H](Cc1ccccc1)c1nnc(S(=O)(=O)Cc2cccc(Cl)c2)o1	90.15
Cc1ccc(NS(=O)(=O)CC2=NC(=O)n3cccc3C2=O)cc1	7.318
CC(=O)N(Cc1ncc(C)o1)C1CCN(Cc2ccon2)C1 (configuration not stated)	139.3
Cn1cnc(S(=O)(=O)NCC2(O)CCc3ccccc32)c1 (configuration not stated)	-54.8
COc1cc(CNC2CCc3nc(C(C)C)nn3C2)cc2c1OCO2 (configuration not stated)	-4.906
O=C(CN1CCCCC1Cn1cncn1)NCCc1ccc(F)cc1 (configuration not stated)	-1.768
COc1ccccc1OCCCN1CCNC1=O	93.18
CCc1n[nH]c(C2CN(C(=O)Cc3cccs3)CCO2)n1 (configuration not stated)	122.2
CCC1CN(c2nnc(C)c(C)c2C#N)CCO1 (configuration not stated)	-3.23
